99 compounds from PubChem BioAssay AID463173 (ICCB-Longwood Screening Facility, Harvard Medical School, 2010) can be followed below.

SMILES strings stand for the structures. Screen size: about 52,000 compounds; about 4,300 (8.3%) were called active. The full list was thinned out, with actives kept by preference. A number with no mark means an inactive call. Cut-off read from the data, not from the text of the source: active = survival mostly below about 52% (no sharp cut-off); inactive = mostly above about 56%.

This assay concerns DeltatarO mutant. The assay is described as follows: growth inhibition of S. aureus wild type versus tarO mutant, primary screen, teichoic acid synthesis inhibitors, RN4220, OD600 (AID 463173). To be noted: OD600, 18 h, stronger effect = lower value, screened at 18.75 µg/mL (by protocol).
With `CCOc1ccc(CCNC(=O)Cn2nnc(-c3ccc(C(F)(F)F)cc3)n2)cc1OCC`, the survival is 82%.

As for `O=C(COCc1cc(-c2cccs2)on1)NCc1ccc(Cl)cc1`, the survival is 64%.

Consider `CCOC(=O)c1c(NC(=O)c2ccc(S(=O)(=O)N(C)C)cc2)sc2c1CCN(C)C2`, for which the survival was 75%.

As for `Cc1cc(-c2ccc(C)c(S(=O)(=O)N(Cc3cccs3)C(C)C)c2)on1`, the survival was 65%.

Take `O=C(CCC(=O)N1CC2CCCN2c2ccccc21)NCc1cccc(Cl)c1` (centres undefined): the survival was 37% (active).

Turning to `COc1ccc(OC)c(CCNc2ncnc3onc(-c4ccc(Cl)cc4)c23)c1`, the survival is 94%.

Take `C=CCc1ccccc1OCCSc1nc(-c2ccccc2F)nc2cc(=O)[nH]n12`: the survival was 99%.

As for `Cc1ccc(C(=O)O)cc1Nc1nc2ccccc2n2nnnc12`, the survival is 82%.

As to `Cc1cc(=O)n(Cc2c(F)cccc2Cl)c2c1c(C)nn2-c1cccc(F)c1`, the survival is 77%.

As to `COc1cc(C(=O)Nc2sc(C(=O)N3CCOCC3)c(C)c2C#N)cc(OC)c1OC`, the survival is 84%.

As for `COc1ccc(/C=C/C(=O)Nc2nc(-c3cccs3)ns2)cc1OC`, the survival is 48%.

As for `CCOC(=O)c1cccc(Nc2cc(-c3ccccc3)ncn2)c1`, the survival was 15% (active).

For `CC(=O)c1c(C)oc2c(Cl)cc(NS(=O)(=O)c3cc(C)c(C)cc3C)cc12`, the survival was 157%.

In the case of `Cc1nn(Cc2ccc(Cl)c(Cl)c2)c(C)c1NC(=O)c1noc2c1CCc1ccccc1-2`, the survival was 46% (active).

In the case of `Cc1ccccc1NC(=O)c1c(NC(=O)C(C)Oc2cccc(Cl)c2)sc2c1CCCC2` (centres undefined), the survival was 40% (active).

Turning to `Cc1nc2nc(SCc3c(F)cccc3Cl)nn2c(C)c1Cc1ccccc1`, the survival is 66%.

On to `Cc1ccc(Cl)cc1NCc1nnc2n1CCCCC2`, for which the survival is 101%.

On to `CC1CCCN(Cc2nc3c(c(=O)n(C)c(=O)n3C)n2Cc2ccc(Cl)cc2)C1` (centres undefined), for which the survival is 90%.

In the case of `COc1cccc(-c2nc(CS(=O)CC(=O)N3CCN(c4cccc(C(F)(F)F)c4)CC3)c(C)o2)c1` (centres undefined), the survival was 0% (active).

In the case of `CC(C)OC(=O)/C(C#N)=C/c1ccc(-c2ccc(Cl)c(Cl)c2)o1`, the survival was 72%.

Consider `COc1ccccc1C1CC(=O)NC(C)=C1C(=O)OC1CCCCCC1` (centres undefined), for which the survival was 86%.

On to `O=C(CSc1nc2ncccc2o1)Nc1ccc(Cl)cc1F`, for which the survival was 70%.

On to `O=C(NCc1ccc(F)cc1)c1cc2c(s1)-c1ccccc1SC2`, for which the survival is 45% (active).

With `O=C(c1ccc(F)cc1)n1nc(-c2ccccc2)nc1NCc1ccc(F)cc1`, the survival is 30% (active).

On to `CCSc1nn(CC(=O)Nc2ccc(C(=O)OC)cc2)c(N)c1S(=O)(=O)c1ccc(C)cc1`, for which the survival was 37% (active).

For the compound `CC(=O)N(Cc1cccnc1)c1nc2c(F)cc(F)cc2s1`, the survival is 89%.

As for `CCOc1cccc(C(=O)N(Cc2ccc(CC)cc2)C2CCS(=O)(=O)C2)c1` (centres undefined), the survival was 149%.

Consider `CCOC(=O)C1=C(CN2CCN(c3ccc(Cl)cc3)CC2)NC(=O)NC1c1ccc(F)cc1` (centres undefined), for which the survival was 70%.

Take `COc1ccc(CNC(=O)c2cc3c(-c4ccccc4F)nn(C)c3s2)cc1`: the survival was 61%.

Turning to `CC(C)CCNC(=O)CN1C(=O)c2cccnc2Oc2ccccc21`, the survival was 85%.

Consider `Cn1nnc2c(NCc3ccccc3)ncnc21`, for which the survival is 32% (active).

As for `COc1cc(NC(=O)CCc2c(C)nn(-c3ccc(N4CCCCC4)nn3)c2C)cc(OC)c1OC`, the survival is 95%.

Take `COC(=O)c1cc2occc2n1Cc1ccc(F)cc1Cl`: the survival is 30% (active).

Regarding `CCOC(=O)c1cc(NC(=O)c2ccc(OC)cc2)c(=O)n2c1oc1ccc(Cl)cc12`, the survival is 46% (active).

As for `O=C(Nc1ccc2nsnc2c1)C1CC1`, the survival was 89%.

In the case of `Cc1ccc(-n2c(=O)[nH]c3sc4c(c3c2=O)CCCC4)cc1`, the survival is 133%.

As for `CCCCN1C(=O)c2[nH]nc(-c3ccccc3O)c2C1c1ccc(C(C)(C)C)cc1` (centres undefined), the survival is 88%.

As to `CCn1c(SCC(=O)c2ccc([N+](=O)[O-])cc2)nnc1-c1ccc(Cl)cc1`, the survival is 70%.

Consider `O=C(c1cc(-c2ccccc2)on1)N1CCCCC1`, for which the survival was 95%.

In the case of `CCCCN1CC(c2nc3ccccc3n2CCCCOc2cccc(C)c2C)CC1=O` (centres undefined), the survival was 2% (active).

On to `CC(=O)c1cc(-c2ccc(F)cc2)n(CCC(=O)NCc2ccc(C)cc2)c1C`, for which the survival was 73%.

As to `Cc1nn(-c2ccc(N3CCCCC3)nn2)c(C)c1CCC(=O)NCc1ccccc1`, the survival was 67%.

As to `CN1C(=O)c2ccccc2Sc2ccc(NC(=O)NCc3cccc(Cl)c3)cc21`, the survival is 78%.

On to `CCc1ccccc1NC(=O)Nc1c[nH]c(=O)[nH]c1=O`, for which the survival was 75%.

Turning to `CCCCNC(=O)c1nn(-c2ccc(CC)cc2)nc1CO`, the survival was 41% (active).

In the case of `CCOc1ccc2cc(-c3nnc(Nc4ccc(C)cc4)s3)c(=O)oc2c1`, the survival is 80%.

Regarding `CC(C)(C)c1ccc(C(=O)NCC(c2cccs2)S(=O)(=O)c2ccc(F)cc2)cc1` (centres undefined), the survival was 90%.

With `Cc1cc(-n2c(SCC(=O)NCc3ccccc3)nc3ccsc3c2=O)ccc1Cl`, the survival is 87%.

With `CN1CCSc2ccc(C(=O)NCc3ccccc3)cc21`, the survival was 67%.

In the case of `Cc1nn(Cc2noc(C(=O)NCc3cccc(F)c3)n2)c(C)c1Br`, the survival was 71%.

Take `O=C(NCc1cccnc1)c1cn(C2CC2)c2cc(N3CCN(C(=O)c4cccc(Cl)c4)CC3)c(F)cc2c1=O`: the survival was 1% (active).

With `CC(=O)Nc1ccc(NC(=O)C(c2ccccc2)N2Cc3ccccc3C2=O)cc1` (centres undefined), the survival was 119%.

On to `CC1CCCCN1CCCNC(=O)c1sc2ncccc2c1-n1cccc1` (centres undefined), for which the survival is 25% (active).

`CCc1ccccc1NC(=O)Cn1c(=O)nc(-c2ccccc2)c2ccccc21`: the survival is 90%.

For `CCOCCCNC(=O)c1c(NC(=O)c2cc(=O)c3ccccc3o2)sc2c1CCC2`, the survival is 48%.

As for `Cc1ccc(CNc2nc(-c3ccco3)nn2S(=O)(=O)c2ccc3ccccc3c2)cc1`, the survival was 115%.

Turning to `CN(C)CCCNc1nc(-c2ccc(Cl)cc2)cs1`, the survival is 132%.

With `Sc1ccc2oc3ccc(S)cc3c2c1`, the survival was 93%.

Regarding `CCC(Sc1nc2ccccc2c2nc(CCn3c(C)nc4ccccc43)nn12)C(=O)Nc1ccc(F)cc1` (centres undefined), the survival is 67%.

Consider `Cc1c(Cl)cccc1NS(=O)(=O)c1ccc2[nH]cc(C(=O)NC3CCCC3)c(=O)c2c1`, for which the survival was 7% (active).

Take `COCCNC(=O)C(=O)NCC(c1ccc2c(c1)OCO2)N1CCOCC1` (centres undefined): the survival is 0% (active).

For `COc1ccc(-c2cc(OC(=O)c3cccc(Cl)c3)c3c(C)oc(C)c3c(=O)c2)cc1`, the survival is 132%.

Take `COc1ccc(S(=O)(=O)c2c(O)c3ccc(C(=O)NCc4ccc(F)cc4)cc3[nH]c2=O)cc1`: the survival was 108%.

On to `CC(C)(C)c1ccc(C(=O)NCC(c2ccco2)S(=O)(=O)c2ccc(F)cc2)cc1` (centres undefined), for which the survival is 126%.

Regarding `COc1ccc(-n2nc(C(=O)NCCc3ccc(OC)c(OC)c3)c3c4ccccc4n(C)c3c2=O)cc1`, the survival is 89%.

`COc1ccc(CNC(=O)CCCn2nc(C)c3c(C)n(-c4ccc(C)cc4)nc3c2=O)cc1OC`: the survival is 74%.

As for `COc1cc(C2CC(=O)c3cnc(N4CCN(CCO)CC4)nc3C2)cc(OC)c1OC` (centres undefined), the survival was 92%.

With `COc1ccccc1CNC(=O)C1CCN(S(=O)(=O)c2ccc3c(c2)CCCN3C(C)=O)CC1`, the survival was 83%.

As for `COc1ccc(OC)c(S(=O)(=O)Nc2cc3c(cc2C)n(C)c(=O)c(=O)n3C)c1`, the survival is 84%.

As to `COc1ccc(C(=O)Nc2cccc(-c3cn4ccsc4n3)c2)cc1OC`, the survival is 92%.

For `Cc1cc(C)cc(-n2nnc(-c3nsc(NC(=O)c4ccccc4Cl)n3)c2C)c1`, the survival is 64%.

`CCN1CCN(c2ncc3c(n2)CCN(Cc2cc(F)cc(F)c2)C3)CC1`: the survival is 90%.

On to `Fc1ccc(-n2ncc3c(NCCC4=CCCCC4)ncnc32)cc1`, for which the survival is 83%.

`CN1CCN(C(=O)C(=O)Nc2c3c(nn2-c2ccc(F)cc2)CSC3)CC1`: the survival is 72%.

Turning to `COc1ccc(-c2c3c(=O)n(C)c(=O)n(C)c3c3n2-c2ccccc2NC3c2ccc(OC)cc2)cc1` (centres undefined), the survival was 74%.

Take `CCc1nnc(NC(=O)c2nc(SCc3ccc(F)cc3)ncc2Cl)s1`: the survival was 29% (active).

Regarding `Cc1ccc(NC(=O)CN2CCSc3ccc(S(=O)(=O)N4CCCC4)cc32)cc1`, the survival was 77%.

`Cc1ccc(NC(=O)/C=C/c2ccccc2Cl)cc1Cl`: the survival was 67%.

`COc1ccc(CC(=O)NCc2nc3cccnc3n2Cc2ccc(C)cc2)cc1`: the survival is 92%.

Turning to `Cc1c(Cl)cccc1Nc1nn2c(=O)c3ccccc3nc2s1`, the survival was 73%.

Turning to `Cc1cccc(NC(=O)COc2ccc3oc4c(c3c2)CCCC4)c1`, the survival was 40% (active).

As for `Cn1c(=O)c2[nH]c(=S)[nH]c2n(C)c1=O`, the survival was 103%.

Take `CC1=C(C(=O)Nc2ccccc2C)C(c2ccncc2)n2nc(SCc3ccccc3Cl)nc2N1` (centres undefined): the survival is 62%.

With `Cc1cccc(Cc2c(C)nc3nc(SCc4ccccc4F)nn3c2C)c1`, the survival was 84%.

Consider `COc1ccc(NC(=O)c2ccc3oc(=O)c(S(=O)(=O)c4ccc(C)cc4)cc3c2)cc1OC`, for which the survival is 90%.

Turning to `COC(=O)C1CCN(S(=O)(=O)c2cc3c4c(c2)CC(=O)N4CCC3)CC1`, the survival was 37% (active).

`COc1ccc(CCNC(=O)c2ccc3c(c2)N(Cc2cc(C)ccc2C)C(=O)c2ccccc2S3=O)cc1OC` (centres undefined): the survival is 70%.

With `CCc1cccc(NC(=O)Cn2c(=O)n(CCC(=O)NCC3CCCO3)c(=O)c3cc(OC)c(OC)cc32)c1` (centres undefined), the survival is 62%.

Take `O=C(COC(=O)CCCC1=NS(=O)(=O)c2ccccc2N1)Nc1ccc(Br)cc1`: the survival was 72%.

`CC1=CCC2(CO)COC(c3ccccc3O)C1C2` (centres undefined): the survival is 90%.

As to `Cc1cc(C)c2sc(NC(=O)c3ccc(S(=O)(=O)N4CCCC4)cc3)nc2c1`, the survival is 37% (active).

As for `CCC(C)NC(=O)CCC(=O)N1Cc2ccccc2Oc2ncccc21` (centres undefined), the survival was 117%.

Consider `Cc1ccc(-c2cc(C(F)F)n3ncc(C(=O)NCC4CCCO4)c3n2)cc1` (centres undefined), for which the survival is 87%.

In the case of `O=C(NCc1cccn1Cc1ccccc1)Nc1cccc(C(F)(F)F)c1`, the survival was 54%.

For `O=C(c1ccccc1)N1CCCC(c2nc3c(nnn3Cc3ccc(F)cc3F)c(=O)[nH]2)C1` (centres undefined), the survival is 101%.

Regarding `CCCc1nn2c(=O)cc(COC(=O)c3cccc(NC(=O)CCc4ccccc4)c3)nc2s1`, the survival is 131%.

Regarding `CCCCSc1nc(-c2ccc(OC)cc2)ccc1C#N`, the survival is 52%.

Take `CCOC(=O)CSc1nc2cc(OC)c(OC)cc2c2nc(-c3ccccc3)nn12`: the survival is 59%.

As to `CCN1CCc2c(sc(NC(=O)CSc3ccccc3)c2-c2nc3ccccc3s2)C1`, the survival is -5% (active).
